Results from PubChem BioAssay (Tox21).
Where “and” joins values, the source holds several entries; their conditions need not be identical. Equal values may be shown once. Inconclusive results are not listed. The source holds several records for some structures; these can differ, active in one and inactive in another. Calls of active or inactive are those of the source. Unless noted, the call rests on the fitted dose curve; in most records, active means well fitted curve in the direction sought with a large enough effect in the repeat runs; inconclusive means weak or mixed curves; inactive means no such curve, though single readings can be large; an effect the other way counts as inactive or inconclusive.

How the values were obtained:
[1] = target: Estrogen receptor beta (Homo sapiens) (UniProt Q92731); experiment: qHTS assay to identify small molecule agonists of the estrogen receptor beta (ER-beta) signaling pathway (AID 1259377; active means well fitted activation curve with a large enough effect in the signal ratio in the repeat runs, not every such curve was filed as active; the % refers to the signal ratio)
Outline: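 Beta-lactamase reporter readout: fluorescence of LiveBLAzer B/G FRET substrate after 2 h at room temperature, following 16 h compound treatment of ER-beta-UAS-bla HEK293T cells at 37C in 2% charcoal-stripped FBS medium.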

[2] = target: Estrogen receptor beta (Homo sapiens) (UniProt Q92731); experiment: qHTS assay to identify small molecule antagonists of the estrogen receptor beta (ER-beta) signaling pathway (AID 1259378; active means well fitted inhibition curve with a large enough effect in the signal ratio in the repeat runs, not every such curve was filed as active; the % refers to the signal ratio; further: potency means the concentration at half of the fitted maximal effect)
Outline: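 Antagonist mode: compounds added to beta-lactamase reporter HEK293T ER-beta-UAS cells stimulated with E2 (1nM final), 16 hr at 37C. LiveBLAzer B/G FRET substrate, 2 hours room temperature, fluorescence read-out.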

[3] = qHTS assay to identify small molecule agonists of the androgen receptor (AR) signaling pathway in the presence of an antagonist - cell viability counter screen (AID 1259379); further: nearly all actives have a fitted effect of over 25% in size; further: potency means the concentration at half of the fitted maximal effect
Outline: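 Each compound was tested at 15 concentrations on MDA-kb2 cells in the presence of 3.0uM nilutamide. Viability was measured by CellTiter-Fluor fluorescence after a 16 hr incubation at 37C in a CO2-free atmosphere.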

[4] = qHTS assay to identify small molecule agonists of the estrogen receptor beta (ER-beta) signaling pathway - cell viability counter screen (AID 1259380); further: nearly all actives have a fitted effect of over 30% in size; further: potency means the concentration at half of the fitted maximal effect
Outline: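 Compounds dissolved in DMSO were pin-transferred onto ER-beta-UAS-bla HEK293T cells that had settled 6 hr, and exposure ran 16 hr at 37C. Following the reporter read, CellTiter-Glo luminescence after 30 min at room temperature indicated cytotoxicity.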

[5] = qHTS assay to identify small molecule antagonists of the estrogen receptor beta (ER-beta) signaling pathway - cell viability counter screen (AID 1259382);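 further: HEK293T cells carrying ER-beta-UAS-bla reporter stimulated with estradiol; series mostly up to about 92 µM; nearly all actives have a fitted effect of over 55% in size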
Outline: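 CellTiter-Glo ATP luminescence measured after the LiveBLAzer read in the same wells; ER-beta-UAS-bla HEK293T cells, 16 hr compound treatment with 1nM 17-beta-estradiol agonist at 37C, 5% CO2.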

[6] = target: Estrogen receptor (Homo sapiens) (UniProt P03372); experiment: qHTS assay to identify small molecule agonists of the estrogen receptor alpha (ER-alpha) signaling pathway in the presence of an antagonist (AID 1259383; calls by dose curve; further: top concentration of the series differs between compounds; nearly all actives have a fitted effect of over 15% in size)
Outline: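 Luminescent ERE-luciferase reporter, VM7Luc4E2 cells (endogenous ER-alpha); 10.0nM ICI-182,780 final; 15-point compound titration; 22hr at 37C; ONE-Glo, 30min RT.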

[7] = qHTS assay to identify small molecule agonists of the estrogen receptor alpha (ER-alpha) signaling pathway in the presence of an antagonist - cell viability counter screen (AID 1259386);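 further: series mostly up to about 92 µM; cells exposed to compounds for 22 h at 37 °C before the viability read; nearly all actives have a fitted effect of over 30% in size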
Outline: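 Using estrogen-depleted VM7Luc4E2 cells, the 15-concentration compound series was applied together with 10.0nM ICI-182,780 and incubated 22hr at 37C/5% CO2. Cell viability was then scored by CellTiter-Fluor.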

[8] = target: Progesterone receptor (Homo sapiens) (UniProt P06401); experiment: qHTS assay to identify small molecule agonists of the progesterone receptor (PR) signaling pathway (AID 1346784; calls by dose curve; further: nearly all actives have a fitted effect of over 30% in size)
Outline: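 HEK 293T PR-UAS-bla reporter cells, 2% charcoal-stripped FBS; 6 hr settle at 37C/5% CO2, compound (DMSO) 16 hr, LiveBLAzer B/G FRET substrate 2 hr RT, fluorescence intensity read.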

[9] = target: Progesterone receptor (Homo sapiens) (UniProt P06401); experiment: qHTS assay to identify small molecule antagonists of the progesterone receptor (PR) signaling pathway (AID 1346795; active means well fitted inhibition curve with a large enough effect in the signal ratio in the repeat runs, not every such curve was filed as active; the % refers to the signal ratio; further: potency means the concentration at half of the fitted maximal effect)
Outline: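 Beta-lactamase reporter, HEK293T PR-UAS-bla line; 2% charcoal-stripped FBS; 6 hr pre-incubation, 37C/5% CO2. Compound + R5020 1 nM final, 16 hr. LiveBLAzer B/G FRET substrate, 2 hr RT; fluorescence intensity read.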

[10] = qHTS assay to identify small molecule antagonists of the progesterone receptor (PR) signaling pathway - cell viability counter screen (AID 1346798); further: series mostly up to about 92 µM; nearly all actives have a fitted effect of over 50% in size
Outline: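 Luminescence readout (CellTiter-Glo, 30 min, RT) of viability in PR-UAS-bla HEK293T cells exposed to compound and R5020 agonist for 16 hr at 37C, 5% CO2; run in the same wells as the beta-lactamase reporter read.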

[11] = qHTS assay to identify small molecule agonists of the progesterone receptor (PR) signaling pathway - cell viability counter screen (AID 1346799; calls by dose curve; further: nearly all actives have a fitted effect of over 45% in size)
Outline: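 HEK293T PR-UAS-bla, 3,000 cells/well, 2% charcoal-stripped FBS; 6 h settle, compound 16 h at 37C/5% CO2; LiveBLAzer 2 h RT, then CellTiter-Glo 30 min RT, luminescence read.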

[12] = qHTS assay to identify small molecule antagonists of the TGF-beta/Smad signaling pathway - cell viability counter screen (AID 1346824); further: nearly all actives have a fitted effect of over 50% in size
Outline: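 Cytotoxicity counter-screen run in the same wells as the beta-lactamase Smad reporter read: CellTiter-Glo luminescence after 30 min at room temperature. HEK 293T SBE-bla cells had 5 hr compound exposure at 37 C with TGF-beta1 (0.25 ng/mL stock).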

[13] = qHTS assay to identify small molecule agonists of the TGF-beta/Smad signaling pathway - cell viability counter screen (AID 1346829); further: nearly all actives have a fitted effect of over 45% in size; further: potency means the concentration at half of the fitted maximal effect
Outline: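 CellTiter-Glo luminescence readout; SBE-bla HEK 293T cells, overnight plating, compound 5 hr at 37 C/5% CO2, then bla substrate 2 hr RT, then CellTiter-Glo 30 min RT.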

[14] = qHTS assay to identify small molecule agonists of the TGF-beta/Smad signaling pathway (AID 1346859; active means well fitted activation curve with a large enough effect in the signal ratio in the repeat runs, not every such curve was filed as active; the % refers to the signal ratio; further: series mostly up to about 77 µM)
Outline: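 Read-out: fluorescence at 460 and 530 nm (405 nm excitation) after a 2 hr room-temperature incubation with beta-lactamase FRET substrate. SBE-bla HEK 293T cells had been treated with test compounds for 5 hr at 37 C.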

[15] = target: Thyrotropin-releasing hormone receptor (Homo sapiens) (UniProt P34981); experiment: qHTS assay to identify small molecule antagonists of the thyrotropin-releasing hormone receptor (TRHR) signaling pathway (AID 1346877; active means well fitted inhibition curve with a large enough effect in the repeat runs, not every such curve was filed as active; further: series mostly up to about 51 µM)
Outline: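 Calcium signal in dye-loaded TRHR/HEK293 cells; compounds added 5 min before TRH (1 nM final); fluorescence monitored 3 min at 1 s steps.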

[16] = target: Thyrotropin-releasing hormone receptor (Homo sapiens) (UniProt P34981); experiment: qHTS assay to identify small molecule agonists of the thyrotropin-releasing hormone receptor (TRHR) signaling pathway (AID 1346891; calls by dose curve;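 further: HEK293 cells expressing TRHR with calcium dye readout; series mostly up to about 58 µM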)
Outline: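 HEK293/TRHR cells, 1500 per well, 18 h 37 °C; Ca dye 2 h 37 °C; pin-tool compound addition (agonist mode); kinetic fluorescence 3 min, 1 s reads; 15 concentrations, triplicate.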

[17] = Human pregnane X receptor (PXR) small molecule agonists, qHTS cell viability counter screen (AID 1346977); further: nearly all actives have a fitted effect of over 50% in size
Outline: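 Fluorescence read-out (CellTiter-Fluor) of viability in PXR-Luc HepG2 cells, multiplexed with the luciferase agonist read. Compounds in DMSO added after 5hr plating; 24hr total exposure at 37C, 5% CO2.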

[18] = target: Androgen receptor (Homo sapiens) (UniProt P10275); experiment: qHTS assay to identify small molecule agonists of the androgen receptor (AR) signaling pathway in the presence of an antagonist (AID 1259381; calls by dose curve; further: nearly all actives have a fitted effect of over 15% in size)
Outline: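 Plated MDA-kb2 cells (3,000/well) were pre-incubated 5hr, given nilutamide (3.0uM final) or buffer, then dosed with compounds in DMSO at 15 concentrations. Luciferase activity was quantified by luminescence after 16hr at 37C.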

[19] = qHTS assay to identify small molecule agonists or antagonists of the thyroid stimulating hormone receptor (TSHR) signaling pathway - wild type cell line counter screen (AID 1259384; calls by dose curve)
Outline: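 Counter screen in untransfected Hek293: compounds (15-point titration, triplicate) plus phosphodiesterase inhibitor Ro20-1724 added after 18 h plating; 30 min RT. Intracellular cAMP via competitive d2/cryptate immunoassay, 1 h incubation.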

[20] = target: Thyrotropin receptor (Homo sapiens) (UniProt P16473); experiment: qHTS assay to identify small molecule antagonists of the thyroid stimulating hormone receptor (TSHR) signaling pathway (AID 1259385; calls by dose curve; further: nearly all actives have a fitted effect of over 20% in size; further: potency means the concentration at half of the fitted maximal effect)
Outline: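 Antagonist mode: compound-treated TSHR-expressing HEK293 cells were stimulated with 1.5 ng/mL TSH (final) in presence of Ro20-1724 for 30 min at RT. HTRF cAMP detection after 1 h; each compound tested at 15 concentrations, triplicate.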

Measured: Potency

Estrogen receptor beta (Homo sapiens), sequence (Q92731 whole entry, looked up): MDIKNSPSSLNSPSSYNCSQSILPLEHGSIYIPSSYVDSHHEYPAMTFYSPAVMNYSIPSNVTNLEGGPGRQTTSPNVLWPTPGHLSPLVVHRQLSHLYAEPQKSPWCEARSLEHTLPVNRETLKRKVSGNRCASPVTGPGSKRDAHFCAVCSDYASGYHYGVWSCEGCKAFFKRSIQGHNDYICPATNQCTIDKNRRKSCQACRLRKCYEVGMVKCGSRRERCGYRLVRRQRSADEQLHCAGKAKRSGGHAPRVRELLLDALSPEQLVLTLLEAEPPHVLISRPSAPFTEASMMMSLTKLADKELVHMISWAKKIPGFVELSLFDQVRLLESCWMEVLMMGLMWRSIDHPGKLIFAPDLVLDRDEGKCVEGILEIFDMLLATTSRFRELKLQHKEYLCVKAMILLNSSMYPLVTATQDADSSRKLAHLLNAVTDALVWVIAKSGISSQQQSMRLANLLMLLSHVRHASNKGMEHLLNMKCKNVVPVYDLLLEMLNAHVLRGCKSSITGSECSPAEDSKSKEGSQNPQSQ
Estrogen receptor (Homo sapiens), sequence (P03372 whole entry, looked up): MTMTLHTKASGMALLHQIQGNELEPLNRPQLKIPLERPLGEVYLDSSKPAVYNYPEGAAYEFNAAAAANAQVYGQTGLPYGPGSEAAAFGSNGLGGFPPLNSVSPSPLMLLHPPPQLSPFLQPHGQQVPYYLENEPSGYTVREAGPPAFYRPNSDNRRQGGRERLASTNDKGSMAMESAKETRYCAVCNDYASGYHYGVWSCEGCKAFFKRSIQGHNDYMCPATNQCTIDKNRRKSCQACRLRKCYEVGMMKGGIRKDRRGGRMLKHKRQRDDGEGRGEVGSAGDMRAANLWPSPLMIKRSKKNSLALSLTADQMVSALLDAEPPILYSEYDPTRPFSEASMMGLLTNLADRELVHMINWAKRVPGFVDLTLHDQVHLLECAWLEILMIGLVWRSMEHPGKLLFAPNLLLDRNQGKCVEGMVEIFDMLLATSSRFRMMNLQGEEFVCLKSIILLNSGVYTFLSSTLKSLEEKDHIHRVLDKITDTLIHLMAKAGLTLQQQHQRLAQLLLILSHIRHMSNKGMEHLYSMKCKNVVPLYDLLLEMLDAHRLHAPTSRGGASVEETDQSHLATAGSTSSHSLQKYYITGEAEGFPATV
Progesterone receptor (Homo sapiens), sequence (P06401 whole entry, looked up): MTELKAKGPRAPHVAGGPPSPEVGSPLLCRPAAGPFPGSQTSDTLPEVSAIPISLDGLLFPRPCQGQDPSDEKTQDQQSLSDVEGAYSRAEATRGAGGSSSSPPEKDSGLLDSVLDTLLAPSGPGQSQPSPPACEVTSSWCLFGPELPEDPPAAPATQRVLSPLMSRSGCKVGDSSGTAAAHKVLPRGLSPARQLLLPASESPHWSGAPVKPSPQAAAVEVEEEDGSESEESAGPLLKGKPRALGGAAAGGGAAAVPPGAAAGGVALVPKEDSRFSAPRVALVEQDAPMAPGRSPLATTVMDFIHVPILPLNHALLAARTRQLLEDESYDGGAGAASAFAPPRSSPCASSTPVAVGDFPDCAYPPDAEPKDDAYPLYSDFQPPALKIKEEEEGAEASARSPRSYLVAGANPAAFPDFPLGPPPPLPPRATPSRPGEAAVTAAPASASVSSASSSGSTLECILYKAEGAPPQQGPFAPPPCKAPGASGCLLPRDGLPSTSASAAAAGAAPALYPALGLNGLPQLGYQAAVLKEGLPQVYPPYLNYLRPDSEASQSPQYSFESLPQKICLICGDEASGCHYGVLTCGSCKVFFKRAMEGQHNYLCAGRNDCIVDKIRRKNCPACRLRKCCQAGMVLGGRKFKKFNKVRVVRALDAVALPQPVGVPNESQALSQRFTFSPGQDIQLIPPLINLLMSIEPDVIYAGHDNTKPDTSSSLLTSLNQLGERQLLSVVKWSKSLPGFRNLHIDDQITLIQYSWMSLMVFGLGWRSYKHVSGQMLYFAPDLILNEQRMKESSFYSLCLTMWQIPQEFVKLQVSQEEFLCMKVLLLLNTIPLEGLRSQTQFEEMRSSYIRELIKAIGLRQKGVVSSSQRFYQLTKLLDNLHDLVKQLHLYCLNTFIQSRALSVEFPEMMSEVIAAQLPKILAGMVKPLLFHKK
Thyrotropin receptor (Homo sapiens), sequence (P16473 whole entry, looked up): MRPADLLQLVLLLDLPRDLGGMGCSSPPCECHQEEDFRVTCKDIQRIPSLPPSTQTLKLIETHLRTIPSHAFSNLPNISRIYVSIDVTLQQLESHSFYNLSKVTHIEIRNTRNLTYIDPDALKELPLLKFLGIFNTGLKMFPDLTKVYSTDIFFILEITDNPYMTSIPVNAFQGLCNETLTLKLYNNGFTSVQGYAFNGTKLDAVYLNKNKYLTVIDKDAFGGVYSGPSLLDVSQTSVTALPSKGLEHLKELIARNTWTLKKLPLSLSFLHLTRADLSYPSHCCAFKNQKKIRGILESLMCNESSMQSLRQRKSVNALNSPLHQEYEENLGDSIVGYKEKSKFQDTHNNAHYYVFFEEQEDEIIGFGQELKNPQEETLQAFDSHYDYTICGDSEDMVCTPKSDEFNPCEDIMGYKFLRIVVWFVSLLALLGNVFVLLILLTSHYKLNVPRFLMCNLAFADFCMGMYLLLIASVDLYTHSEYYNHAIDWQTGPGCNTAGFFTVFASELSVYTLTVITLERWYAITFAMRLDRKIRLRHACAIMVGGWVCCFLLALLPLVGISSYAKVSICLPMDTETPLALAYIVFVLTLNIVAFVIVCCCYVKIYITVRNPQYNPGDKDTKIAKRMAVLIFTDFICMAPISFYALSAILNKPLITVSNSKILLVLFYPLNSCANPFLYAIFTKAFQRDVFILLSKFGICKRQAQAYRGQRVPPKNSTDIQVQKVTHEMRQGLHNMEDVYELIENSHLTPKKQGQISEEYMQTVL
Androgen receptor (Homo sapiens), sequence (P10275 whole entry, looked up): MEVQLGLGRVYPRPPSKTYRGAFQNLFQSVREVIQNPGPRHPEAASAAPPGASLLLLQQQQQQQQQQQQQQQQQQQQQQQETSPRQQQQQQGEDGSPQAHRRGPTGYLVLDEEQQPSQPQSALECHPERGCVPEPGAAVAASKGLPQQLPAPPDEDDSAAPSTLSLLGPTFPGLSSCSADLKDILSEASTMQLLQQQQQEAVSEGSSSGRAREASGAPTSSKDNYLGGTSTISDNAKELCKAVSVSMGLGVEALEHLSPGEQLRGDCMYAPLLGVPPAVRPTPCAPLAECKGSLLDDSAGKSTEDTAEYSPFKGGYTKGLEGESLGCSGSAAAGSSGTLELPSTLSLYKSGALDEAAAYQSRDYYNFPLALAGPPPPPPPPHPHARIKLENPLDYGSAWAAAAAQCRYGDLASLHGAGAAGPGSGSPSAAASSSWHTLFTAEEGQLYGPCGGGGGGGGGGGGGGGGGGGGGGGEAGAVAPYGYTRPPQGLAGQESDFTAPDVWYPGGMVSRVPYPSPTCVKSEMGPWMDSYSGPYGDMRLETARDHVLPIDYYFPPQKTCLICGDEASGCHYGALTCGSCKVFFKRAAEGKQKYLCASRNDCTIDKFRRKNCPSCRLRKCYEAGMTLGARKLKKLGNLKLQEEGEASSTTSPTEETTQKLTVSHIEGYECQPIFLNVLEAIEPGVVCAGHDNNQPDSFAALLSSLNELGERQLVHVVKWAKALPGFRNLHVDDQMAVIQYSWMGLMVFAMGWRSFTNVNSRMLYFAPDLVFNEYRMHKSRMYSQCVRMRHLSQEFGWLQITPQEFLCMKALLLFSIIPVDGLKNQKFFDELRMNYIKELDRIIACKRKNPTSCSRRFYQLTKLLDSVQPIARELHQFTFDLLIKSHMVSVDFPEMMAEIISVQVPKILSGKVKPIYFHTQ
Thyrotropin-releasing hormone receptor (Homo sapiens), sequence (P34981 whole entry, looked up): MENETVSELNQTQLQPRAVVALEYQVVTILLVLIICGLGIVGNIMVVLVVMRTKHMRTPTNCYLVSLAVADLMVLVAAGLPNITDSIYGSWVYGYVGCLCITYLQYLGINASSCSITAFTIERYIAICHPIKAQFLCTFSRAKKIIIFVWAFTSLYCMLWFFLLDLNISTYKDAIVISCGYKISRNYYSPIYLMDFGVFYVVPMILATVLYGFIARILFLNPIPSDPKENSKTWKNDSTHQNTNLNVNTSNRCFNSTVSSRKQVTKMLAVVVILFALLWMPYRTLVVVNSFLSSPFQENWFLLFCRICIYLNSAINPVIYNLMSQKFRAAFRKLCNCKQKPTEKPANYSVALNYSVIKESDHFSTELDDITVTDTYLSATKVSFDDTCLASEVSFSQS

N#CCc1ccc(Cl)cc1
not listed: [18] | [19] | [20]
inactive: all other assays above

C=COCCCl
not listed: [20]
inactive: all other assays above

Cc1ccc(CCl)cc1
not listed: [9] | [11] | [15] | [16]
inactive: all other assays above

ClCc1ccccc1CCl
active: [3] 61.1 µM
not listed: [10] | [18]
inactive: all other assays above

N#Cc1ccccc1Cl
not listed: [6] | [10] | [18] | [20]
inactive: all other assays above

CC1(C)C(/C=C(\Cl)C(F)(F)F)C1C(=O)OC(C#N)c1cccc(Oc2ccccc2)c1 (stereo unspecified)
not listed: [6] | [9] | [10] | [11] | [17] | [18]
inactive: all other assays above

CCc1ccccc1C
not listed: [15] | [16]
inactive: all other assays above

CC(C)OC(=O)C(O)(c1ccc(Cl)cc1)c1ccc(Cl)cc1
active: [2] 30.6 µM
not listed: [8] | [9] | [11] | [17] | [18]
inactive: all other assays above

Clc1ccc(C(c2ccc(Cl)cc2)C(Cl)(Cl)Cl)cc1
active: [2] 13.7 µM and 7.5 µM | [4] 61.6 µM and 54.5 µM | [20] 30.9 µM and 54.5 µM | [9] 7.7 µM and 5.96 µM
55.3 µM (active) and inactive: [13]
not listed: [6] | [8] | [11] | [18]
inactive: all other assays above

c1ccc(OCC2CO2)cc1 (stereo unspecified)
not listed: [6] | [15] | [16] | [18]
inactive: all other assays above

C[As+](C)(C)CC(=O)[O-]
inactive: all assays above

Fc1cccc(Cl)c1CCl
not listed: [10] | [18]
inactive: all other assays above

CCOP(=S)(OCC)SCS(=O)(=O)CC
not listed: [12]
inactive: all other assays above

CCOP(=S)(OCC)OC(Cl)C(Cl)(Cl)Cl (stereo unspecified)
not listed: [6] | [10] | [15] | [16] | [18] | [20]
inactive: all other assays above
